Experimental data as given in the supplement of paper PMC3334620.
Over roughly 33,000 sequences, “E-score (-0.5 to 0.5)” has its median near -0.021; the highest 2% begin near 0.32. The entries come from a sample that favours the highest values as a whole.

What follows are sequences tested against T1, Zap1 (UniProt P47043) (assay: PBM E-score (8-mer binding enrichment) (E-score (-0.5 to 0.5)); higher = stronger / more preferred TF binding). Conditions: protein concentration: 200 nM; construct: GST-full length.
T1 sequence: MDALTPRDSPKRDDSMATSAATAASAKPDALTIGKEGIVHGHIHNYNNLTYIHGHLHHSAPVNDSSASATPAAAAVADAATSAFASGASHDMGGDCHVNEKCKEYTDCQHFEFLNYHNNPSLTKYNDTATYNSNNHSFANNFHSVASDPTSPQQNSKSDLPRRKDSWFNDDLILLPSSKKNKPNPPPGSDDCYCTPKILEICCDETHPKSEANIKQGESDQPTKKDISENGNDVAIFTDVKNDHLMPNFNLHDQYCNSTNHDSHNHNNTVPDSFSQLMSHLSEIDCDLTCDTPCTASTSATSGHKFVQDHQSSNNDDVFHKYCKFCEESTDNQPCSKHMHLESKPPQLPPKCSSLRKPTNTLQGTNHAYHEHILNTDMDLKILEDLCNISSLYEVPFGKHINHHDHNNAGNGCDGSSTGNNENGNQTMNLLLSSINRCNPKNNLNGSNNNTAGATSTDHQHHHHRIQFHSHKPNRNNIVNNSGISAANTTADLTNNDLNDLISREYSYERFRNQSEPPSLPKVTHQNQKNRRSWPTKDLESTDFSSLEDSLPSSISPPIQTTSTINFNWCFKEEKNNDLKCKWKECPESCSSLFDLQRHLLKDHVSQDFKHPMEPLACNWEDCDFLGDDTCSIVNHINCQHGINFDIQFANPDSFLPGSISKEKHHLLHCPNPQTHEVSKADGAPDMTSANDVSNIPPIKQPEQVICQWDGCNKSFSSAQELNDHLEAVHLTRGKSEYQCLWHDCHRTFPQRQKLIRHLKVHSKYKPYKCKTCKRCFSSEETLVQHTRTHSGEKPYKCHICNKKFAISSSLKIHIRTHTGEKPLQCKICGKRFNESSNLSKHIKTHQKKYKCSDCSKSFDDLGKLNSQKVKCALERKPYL
Procedure: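 Universal 'all 10-mer' protein binding microarrays (Agilent AMADID 015681) probed with GST-tagged S. cerevisiae TFs (full-length or DBD) made by in vitro transcription/translation (PURExpress), about 100-200 nM. Bound TF was detected with fluorescent anti-GST. Each ungapped 8-mer (which stands for itself and its reverse complement) is scored by the PBM enrichment score (E-score), a modified Wilcoxon-Mann-Whitney statistic from -0.5 to +0.5, computed with the Universal PBM Analysis Suite. Scale: above 0.35 generally sequence-specific binding.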

| Sequence | PBM E-score |
| --- | --- |
| ACGTCACT | -0.246 |
| AACCTCCT | 0.158 |
| CCCCTCGC | 0.0553 |
| AACTAAGG | 0.017 |
| AACCCGAT | 0.31 |
| ACCACCCA | 0.252 |
| GTGAATTA | 0.206 |
| ACCCCGAA | 0.384 |
| ATGCAGTG | -0.0561 |
| GCCTTTAA | 0.0959 |
| GTGTTAAA | 0.0467 |
| GATGGTAC | 0.199 |
| CTAACCCC | 0.178 |
| CCTGGGGA | -0.183 |
| GACCTTTA | 0.401 |
| CGTACCAA | -0.0153 |
| CTATGATA | 0.00378 |
| AACCAGGT | 0.201 |
| CCCAACCA | 0.123 |
| ACCTAGGA | 0.159 |
| GACCCTAC | 0.311 |
| ATTTGCGA | 0.0692 |
| GCGTAAGC | -0.239 |
| CCAGGGGG | -0.095 |
| TGTACCAA | 0.0671 |
| CCGGTTAC | 0.398 |

| Sequence | PBM E-score |
| --- | --- |
| AGTAACGG | 0.126 |
| ACCTATAT | 0.356 |
| GACAGTAA | 0.0265 |
| CAGAAGCC | -0.173 |
| CAGCTGGC | -0.0978 |
| AACCTCTT | 0.397 |
| CCCATCTA | -0.0762 |
| ATATAACA | 0.176 |
| AAAGTGTG | 0.071 |
| ATTAACAC | 0.172 |
| CCAGTTTA | 0.073 |
| GTCCTTAA | 0.268 |
| ACAAAGGT | 0.352 |
| AAACCCCT | 0.188 |
| CGTAACCA | 0.441 |
| CATCTTAA | -0.0359 |
| CGTACCCA | -0.0471 |
| CAGTAACC | 0.44 |
| AGTCTTAG | -0.182 |
| ATGACTCG | -0.115 |
| GAGGTACA | 0.155 |
| ATTTTGAC | 0.203 |
| AATCGCGG | -0.0922 |
| GGGTGACA | 0.252 |
| CGAGCGTA | -0.102 |
| AATTAATT | 0.0914 |

| Sequence | PBM E-score |
| --- | --- |
| ACCCTGGG | 0.376 |
| GGTTACGA | 0.465 |
| TACCTAAA | 0.199 |
| AAGCGGGC | -0.335 |
| ACCTTTTA | 0.411 |
| ATGGTAAT | 0.239 |
| AGGGTCCG | -0.0112 |
| AACCTTTC | 0.324 |
| CTTGAGCC | -0.111 |
| ACCATTTG | 0.221 |
| GGTTACTA | 0.447 |
| CGGTCTAC | -0.149 |
| AAACCTAT | 0.164 |
| CGGGTCAA | 0.163 |
| ATGAGCAA | -0.0417 |
| AAATACCA | 0.129 |
| ATGTAACG | 0.0833 |
| ATGGGTCC | 0.263 |
| GCCCTCCA | -0.0877 |
| CCCCTCAA | -0.068 |
| CCTTAACC | 0.438 |
| AAGTGCTA | -0.303 |
| CAGTACCC | 0.313 |
| GTTGAGAA | -0.027 |
| ATTGGGAG | -0.0694 |
| CATCAATA | 0.0615 |

| Sequence | PBM E-score |
| --- | --- |
| AACGTACT | 0.0257 |
| AGTGGCTC | -0.175 |
| ACCTTTAA | 0.383 |
| AGGGGTCC | 0.0654 |
| AGTTCAGG | 0.0101 |
| CGCCTACG | -0.23 |
| ATGTCATC | -0.123 |
| AAGATAGC | -0.144 |
| AAGTGGCC | 0.0931 |
| ACAAAAAC | 0.182 |
| CCCCCTAC | -0.32 |
| AACCAACA | 0.254 |
| CAACCGTA | 0.0143 |
| AACCACCA | 0.273 |
| AGCCTGAG | -0.0458 |
| AAATTCCT | -0.0586 |
| GCAACCAA | 0.231 |
| GTGCGCCA | -0.175 |
| GGGGCTTA | -0.25 |
| CAAGACTC | -0.0977 |
| CGCGATGA | 0.181 |
| CACCACTA | 0.22 |
| GGTAGTTA | 0.339 |
| GCTTTAAC | 0.186 |
| GAGAGCAC | -0.00012 |
| AGGGAGAA | -0.148 |

| Sequence | PBM E-score |
| --- | --- |
| CCCCTACC | 0.0857 |
| CTACGTAG | -0.0165 |
| AACCCTAG | 0.408 |
| CTAACCGC | 0.223 |
| CGGCTAGA | -0.178 |
| GATGGTAA | 0.171 |
| CACCCGGG | 0.129 |
| GGCCTTCA | 0.167 |
| CATAACGG | -0.0515 |
| AGAAGTCT | -0.257 |
| AACCTACT | 0.135 |
| ACTCACCC | -0.0932 |
| ACCCTATA | 0.354 |
| ACGTAAGC | -0.186 |
| CTGACCCA | -0.11 |
| AAATGGCT | 0.00044 |
| CAAGGGTC | 0.355 |
| GCCATAAC | 0.12 |
| ATAACCAG | 0.436 |
| AGGTATCA | 0.116 |
| ACCTTTTC | 0.254 |
| GATACCCC | 0.37 |
| GAGTTGCA | -0.0948 |
| CGCTTAGC | -0.239 |
| GAGGTTGC | 0.238 |
| ACCCTCAA | 0.361 |

| Sequence | PBM E-score |
| --- | --- |
| GAAGACCC | 0.236 |
| ATGGTAAG | -0.124 |
| CGGGCCAC | 0.125 |
| GTTCTTAA | 0.0134 |
| AACCATAC | 0.159 |
| ACAACCAT | 0.322 |
| ACTGAATA | -0.0283 |
| AGGGTAGG | 0.32 |
| AGTGGTTC | 0.129 |
| CGACTGGA | -0.193 |
| AAAAGGTG | 0.173 |
| ACCCTACC | 0.364 |
| AGTACTGG | -0.141 |
| ATGTACCC | 0.216 |
| AAATACCT | 0.128 |
| GGGTTAAA | 0.443 |
| CAGTTAAG | 0.0515 |
| ACCTTTCT | 0.372 |
| AACCATGC | 0.156 |
| AGGTCACG | 0.406 |
| GACTACCC | 0.301 |
| ACAATGGA | 0.159 |
| TAACCATA | 0.44 |
| CCTAGAGG | 0.366 |
| CCGTAACG | 0.0821 |
| TAGGACGA | -0.113 |

| Sequence | PBM E-score |
| --- | --- |
| CCTTGTTA | 0.12 |
| CGTTACGA | 0.121 |
| AACTAAGA | 0.0908 |
| CGTAGTTA | 0.177 |
| CAGATACA | 0.0912 |
| ACACTTAT | -0.101 |
| GGTTGTTA | 0.355 |
| GAGGGTTA | 0.45 |
| GTTATATA | 0.359 |
| GCATAGGA | -0.135 |
| GTGGTAAA | -0.0285 |
| ATACCCGA | 0.224 |
| TCGACTCA | -0.0722 |
| CCCCTAGC | -0.167 |
| AATCAGTC | -0.107 |
| ATCCAACA | 0.0629 |
| AACCACCC | 0.353 |
| GCCACAAA | 0.221 |
| GACGGTTA | 0.305 |
| GCCGAGGC | -0.0423 |
